Source: PubChem BioAssay
Shown are actives, neighbours in structure and some others; about 7.8% of the full set was active somewhere.
HCMV antiviral: qHTS Assay for inhibitors of the human cytomegalovirus (HCMV); HFF cells, HCMV-luciferase reporter, 72 h; hits give low values; activity change, negative = inhibition, % at 57.5 µM; actives 4.5% (n = 410,000); in the data active = activity change below about -60%; inconclusive = no clear call, values can overlap the other calls; inactive = above about -39%
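Inhibition of viral replication was scored as loss of reporter luminescence in HFFs infected with HCMV-luciferase (MOI 1 PFU/cell) for 72 h; compounds tested at 2 doses, normalized to buffer and Salinomycin controls.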
Marburg entry inh: qHTS for inhibitors of binding or entry into cells for Marburg Virus; Marburg virus pseudotyped entry inhibition, cell reporter; Potency, µM (series often up to 37.8 µM), inactives show top-dose activity change, negative = inhibition, actives largely listed as inhibitors; actives 1.8% (n = 300,000); calls by dose curve; tested in HEK293 cells; also: potency is read from the fitted curve at half-maximal effect
VACV mCherry inh: qHTS for Stage-Specific Inhibitors of Vaccinia Orthopoxvirus: mCherry Reporter Primary qHTS; Vaccinia virus mCherry reporter infection, fluorescence; Potency, µM (top dose mostly 36.5 µM), without a hit: at the top dose activity change, negative = inhibition, actives largely listed as inhibitors; actives 0.63% (n = 310,000); AID 720579, 2013; calls by dose curve; tested in A549 cells; also: potency is read from the fitted curve at half-maximal effect; nearly all actives have a fitted effect of over 35% in size
LASV entry inh: qHTS for Inhibitors of binding or entry into cells for Lassa Virus | Lassa virus pseudotype entry inhibition, cell reporter | Potency, µM (titrated, usually from 37.9 µM), inactives show top-dose activity change, negative = inhibition, usual class: inhibitors | actives 1.2% (n = 300,000); calls by dose curve; tested in HEK293 cells; also: potency is read from the fitted curve at half-maximal effect; nearly all actives have a fitted effect of over 50% in size
Vaccinia Venus: qHTS for Stage-Specific Inhibitors of Vaccinia Orthopoxvirus: Venus Reporter Primary qHTS; Vaccinia virus Venus reporter expression, fluorescence; actives 0.46% (n = 330,000); Potency, µM (top dose mostly 36.5 µM), for the others: at the top dose activity change, negative = inhibition, actives largely listed as inhibitors; AID 720580, 2013; calls by dose curve; tested in A549 cells; also: potency is read from the fitted curve at half-maximal effect; nearly all actives have a fitted effect of over 30% in size
HCV inhibitor: qHTS Assay for Inhibitors of Hepatitis C Virus (HCV). Huh7.5.1 HCVcc-Cre infection, luciferase reporter, 44 h. Potency, µM (titrated, usually from 41.8 µM), without a hit: top-dose activity change, negative = inhibition, usual class: inhibitors. actives 3.4% (n = 340,000); active = well fitted inhibition curve with a large enough effect; inconclusive = small, poorly fitted or top-dose-only effect, or another doubt; inactive = no such curve, though single readings can be large or run the other way; also: potency is read from the fitted curve at half-maximal effect
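After 44 h co-culture of compound, cells and HCVcc-Cre (~0.5 moi), substrate is added for 15 min at room temperature and luciferase measured over 15 sec. Cells were seeded at 1,000/well and pre-cultured 4 h.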
* = called active by the depositor; i = inactive; ? = inconclusive; . = not tested or not shown; ! = not active in a repeat; [ ] = another dose, or the depositor's remark. % is scaled to controls: 0 for no effect and ±100 for the full control effect.

SMILES	HCMV antiviral	Marburg entry inh	VACV mCherry inh	LASV entry inh	Vaccinia Venus	HCV inhibitor
CC(C)c1ccc(CNc2nc(-c3ccco3)nn2C(=O)c2ccc([N+](=O)[O-])cc2)cc1	57	21%[46.1 µM]	-2%	13%[46.1 µM]	-8%	.
CC(O)(c1ccccc1)[N+]1(CC(=O)c2ccccc2)C=CC=C1 (stereo not drawn)	.	.	-14%	.	-15%	.
Cc1ccc(OCC(O)C(C)NC(C)C)c2c1CCC2 (stereo not drawn)	.	16µM*	?	.	-30%	.
CNc1ccc(C=C2C=CC=C2)cc1	.	.	11%	.	-5%	.
CCc1ccc(C(=O)c2cn(CC(=O)NC3CCCCC3)c3nc(C)ccc3c2=O)cc1	-6	.	-7%	2%[46.1 µM]	-13%	.
Cc1cccc(C(=O)NC2CCN(C(=O)Nc3ccccc3C)CC2)c1	-103*	.	12%	.	-19%	24%
CC1CCN(C(=O)c2ccccc2NC(=O)c2nsc3ccccc23)CC1	0	.	i	3%[46.1 µM]	1%	.
Cc1ccc(CN(c2ccc(C(=O)N3CCc4ccccc4C3)cc2)S(C)(=O)=O)cc1	-34	0%	.	?	.	10µM*
O=C(c1ccc(CSc2nc3ccncc3n2Cc2ccccc2F)cc1)N1CCCCC1	-62*	6%[46.1 µM]	-23%	.	-19%	.
O=C(N/N=C\c1ccc(CNS(=O)(=O)c2ccccc2)o1)C(=O)Nc1ccc(F)cc1	10	-14%	i	6%	-30%	-4%
Cc1cccc(C)c1Nc1sc(C(=O)c2ccccc2)c(N)c1S(=O)(=O)c1ccccc1	-62*	.	-30%	?	-22%	.
CCN(CC)CCn1c2c(c(SCC(=O)Nc3ccc(C(C)C)cc3)nc1=O)CCCC2	-9	-7%	i	1%	-13%	14µM*
COc1ccc(N2CCN(c3ccc(-c4nc(-c5ccccc5)no4)cc3[N+](=O)[O-])CC2)cc1	-10	4%[46.1 µM]	-7%	-2%[46.1 µM]	-1%	.
Cc1ccc(C)c(CN2C(=O)c3ccccc3S(=O)c3ccc(C(=O)N4CCN(c5ccccn5)CC4)cc32)c1 (stereo not drawn)	-98*	?	?	?	-4%	11µM*
COc1ccc(-n2nnnc2SCC(=O)NCCc2ccccc2)cc1	6	3%[46.1 µM]	19%	-4%[46.1 µM]	4%	.
O=C(Nc1ccccc1)c1ccc2c(c1)OCCO2	21	?	i	?	-17%	-7%
COc1ccc(C2NC(=O)N(C)C3=C2C(=O)N(c2cccc(Cl)c2)C3)cc1 (stereo not drawn)	2	-9%[46.1 µM]	-5%	-27%[46.1 µM]	-6%	.
CCC(C)(C)NC(=O)C(c1ccc(OC)cc1)N(C(=O)CCC(=O)Nc1cc(C)on1)c1cccc(F)c1 (stereo not drawn)	1	?	-7%	7.1µM*	-15%	?
CCOc1ccc(S(=O)(=O)N(CC(=O)NCc2ccccc2OC)c2ccccc2)cc1	-62*	?	?	?	?	.
CCOc1ccc(CCNC(=O)Cn2ccc3cc(S(=O)(=O)N4CCCCCC4)ccc32)cc1	-14	.	i	-15%[46.1 µM]	-5%	.
CCc1cc2c(NCc3ccco3)ncnc2s1	-32	?	-29%	0%	-21%	16µM*
O=C1CC(c2ccccc2)Cc2[nH]c(=O)c(-c3nc(-c4cccc(Cl)c4)cs3)cc21 (stereo not drawn)	-1	0%[46.1 µM]	-14%	-13%[46.1 µM]	-28%	.
CN(C)c1ccc(CNC(=O)CCC(=O)N2Cc3ccccc3Oc3ncccc32)cc1	2	.	-5%	-15%[46.1 µM]	-5%	.
O=C(c1cc(-c2ccccc2Cl)nc2ccc(Br)cc12)N1CCN(c2ccccn2)CC1	-90*	?	-16%	?	-13%	-4%
COc1ccc(C(=O)NNC(=S)NC(=O)c2ccc(OC)cc2)cc1	-92*	.	.	.	.	-14%
SMILES	HCMV antiviral	Marburg entry inh	VACV mCherry inh	LASV entry inh	Vaccinia Venus	HCV inhibitor
COc1cc2nc(CCNCc3ccccc3)nc(NC3CCN(C)CC3)c2cc1OC	.	.	i	.	-16%	.
O=C(NC1CCCCC1)c1cc(-c2ccc(F)cc2)on1	54	12%[46.1 µM]	-5%	.	-4%	-1%
COc1ccc(Oc2ccc(/C=C/C(=O)c3ccc(O)cc3)cc2[N+](=O)[O-])cc1	-98*	?	?	13µM*	?	?
Cc1cc(C)cc(OCC(=O)OCC(=O)Nc2c(C)n(C)n(-c3ccccc3)c2=O)c1	16	20%[46.1 µM]	i	11%	-15%	1µM*
O=C(Nc1ccccc1)c1ccc(S(=O)(=O)NCc2cccnc2)cc1	-5	?	-25%	-46%	-8%	8.9µM*
Cc1cc(N2CCN(C(=O)c3ccco3)CC2)n2ncc(-c3ccccc3)c2n1	210	?	.	-20%	-18%	-3%
CCN(Cc1ccccc1)C(c1ccncc1)c1nnnn1C(C)(C)C (stereo not drawn)	-25	-19%	i	-47%	-15%	13%
COc1ccc(Cl)cc1NC1=NCC(C)S1 (stereo not drawn)	2	22%	.	2%	.	11µM*
O=C(NC1(C(F)(F)F)NC(=O)N(CCc2ccccc2)C1=O)c1ccccc1Cl (stereo not drawn)	5	-13%[46.1 µM]	-6%	7%[46.1 µM]	0%	.
COc1ccc(/C=C(/C#N)c2nc(-c3ccc(Br)cc3)cs2)cc1	2	.	-18%	?	-5%	.
Cc1ccc(S(=O)(=O)c2nc(Nc3ccccc3N3CCOCC3)sc2Cl)cc1	-34	?	.	0%	.	10µM*
Cc1ccc(-n2c(O)c(C=Nc3ccc4c(c3)OCO4)c3ccccc3c2=O)cc1C	-39	-12%	.	-5%	.	1%
O=C(NCc1ccco1)C1CCN(C(=O)c2cc3sccc3n2Cc2ccc(F)cc2)CC1	-7	4%	-10%	10µM*	-30%	?
CC(=O)N1CCCc2cc(S(=O)(=O)N3CCCC(C(=O)NCc4ccc(C)cc4)C3)ccc21 (stereo not drawn)	-72*!	.	-14%	?	-15%	?
Cc1ccc(-c2nc(N)nc(N)n2)c(C)c1	-95*	.	?	.	-12%	-11%
O=C(CCS(=O)(=O)c1ccc(Cl)cc1)Nc1nnc(-c2ccco2)o1	-31	?	10µM*	?	?	?
CCc1nn2c(=O)cc(COC(=O)c3cccc(NC(=O)CCc4ccccc4)c3)nc2s1	6	.	-6%	-18%[46.1 µM]	-20%	.
